Data published in PMC11006913.
Where a chain is given by its changes, count along the chain named.

What was measured:
Experiment in all cases: PBM; 200 nM protein, PBS
Conditions in all cases: dsDNA, one strand shown
[1] = target: HOXB9 (Homo sapiens, UniProt P17482 171-250, T197M)
[2] = target: HOXC9 (Homo sapiens, UniProt P31274 178-260, K195R)
[3] = target: HOXA7 (Homo sapiens, UniProt P31268 116-202)
[4] = target: T1, PAX4 (Homo sapiens, UniProt O43316 9-242, R200K)
T1 sequence: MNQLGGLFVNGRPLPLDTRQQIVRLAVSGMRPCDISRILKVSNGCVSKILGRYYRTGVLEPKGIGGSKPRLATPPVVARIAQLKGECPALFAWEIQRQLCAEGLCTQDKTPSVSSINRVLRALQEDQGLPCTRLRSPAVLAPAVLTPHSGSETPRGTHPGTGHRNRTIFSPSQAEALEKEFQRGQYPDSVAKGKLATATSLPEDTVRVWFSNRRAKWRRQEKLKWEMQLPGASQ

[5] = target: PRRX1 (Homo sapiens, UniProt P54821 80-166, F113S)
[6] = target: T2, PAX4 (Homo sapiens, UniProt O43316 9-242)
T2 sequence: T1 sequence with K192R

[7] = target: HOXB6 (Homo sapiens, UniProt P17509 132-218, K202E)
[8] = target: T3, PAX4 (Homo sapiens, UniProt O43316 9-242, R200Q)
T3 sequence: T1 sequence with K192Q

[9] = target: T4, PAX4 (Homo sapiens, UniProt O43316 9-242, F177V)
T4 sequence: T1 sequence with F169V, K192R

[10] = target: HOXC10 (Homo sapiens, UniProt Q9NYD6 254-340, K271E)
[11] = target: T5, PAX4 (Homo sapiens, UniProt O43316 9-242, F177Y)
T5 sequence: T1 sequence with F169Y, K192R

[12] = target: HOXC9 (Homo sapiens, UniProt P31274 178-260, R222W)
[13] = target: HESX1 (Homo sapiens, UniProt Q9UBX0 95-180, F115L)
[14] = target: T6, PAX4 (Homo sapiens, UniProt O43316 9-242, R227W)
T6 sequence: T1 sequence with K192R, R219W

[15] = target: HOXA7 (Homo sapiens, UniProt P31268 116-202, W177C)
[16] = target: HOXA4 (Homo sapiens, UniProt Q00056 201-287, W262F)
[17] = target: PRRX1 (Homo sapiens, UniProt P54821 80-166)
[18] = target: HOXB6 (Homo sapiens, UniProt P17509 132-218)
[19] = target: HOXC10 (Homo sapiens, UniProt Q9NYD6 254-340)
[20] = target: HOXB9 (Homo sapiens, UniProt P17482 171-250)
[21] = target: HOXC9 (Homo sapiens, UniProt P31274 178-260)
[22] = target: MSX2 (Homo sapiens, UniProt P35548 130-214, R199I)
[23] = target: HOXD13 (Homo sapiens, UniProt P35453 263-343, T313R)
[24] = target: HOXC9 (Homo sapiens, UniProt P31274 178-260, R193K)
[25] = target: MSX2 (Homo sapiens, UniProt P35548 130-214)
[26] = target: HOXB9 (Homo sapiens, UniProt P17482 171-250, R186Q)
[27] = target: MSX2 (Homo sapiens, UniProt P35548 130-214, F161Y)
Sequence of MSX2 (Homo sapiens, UniProt P35548 130-214, F161Y) (P35548 130-214 F161Y): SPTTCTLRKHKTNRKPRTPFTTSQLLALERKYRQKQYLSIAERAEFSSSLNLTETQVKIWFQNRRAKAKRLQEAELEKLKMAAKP

Sequence of HOXA7 (Homo sapiens, UniProt P31268 116-202, W177C) (P31268 116-202 W177C): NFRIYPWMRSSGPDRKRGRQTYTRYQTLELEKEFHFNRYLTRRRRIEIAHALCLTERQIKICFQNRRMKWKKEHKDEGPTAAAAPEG
Sequence of HOXC10 (Homo sapiens, UniProt Q9NYD6 254-340, K271E) (Q9NYD6 254-340 K271E): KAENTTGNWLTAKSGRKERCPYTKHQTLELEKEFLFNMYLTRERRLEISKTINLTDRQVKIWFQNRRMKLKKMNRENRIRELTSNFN
Sequence of HOXB6 (Homo sapiens, UniProt P17509 132-218) (P17509 132-218): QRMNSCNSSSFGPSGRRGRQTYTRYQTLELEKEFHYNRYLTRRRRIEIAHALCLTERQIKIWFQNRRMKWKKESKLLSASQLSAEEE
Sequence of HOXA7 (Homo sapiens, UniProt P31268 116-202) (P31268 116-202): as the sequence (P31268 116-202 W177C) above, with C62W counted along it
Sequence of HOXB6 (Homo sapiens, UniProt P17509 132-218, K202E) (P17509 132-218 K202E): as the sequence (P17509 132-218) above, with K71E counted along it
Sequence of HOXC9 (Homo sapiens, UniProt P31274 178-260, R222W) (P31274 178-260 R222W): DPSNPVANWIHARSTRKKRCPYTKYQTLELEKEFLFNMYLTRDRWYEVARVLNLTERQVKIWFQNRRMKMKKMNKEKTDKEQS
Sequence of HOXB9 (Homo sapiens, UniProt P17482 171-250, T197M) (P17482 171-250 T197M): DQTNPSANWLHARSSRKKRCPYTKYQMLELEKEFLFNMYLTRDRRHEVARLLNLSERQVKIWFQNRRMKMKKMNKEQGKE
Sequence of HOXC9 (Homo sapiens, UniProt P31274 178-260, K195R) (P31274 178-260 K195R): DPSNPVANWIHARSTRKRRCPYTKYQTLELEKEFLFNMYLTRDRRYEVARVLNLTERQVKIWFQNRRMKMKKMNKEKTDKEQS
Sequence of HOXC9 (Homo sapiens, UniProt P31274 178-260) (P31274 178-260): as the sequence (P31274 178-260 R222W) above, with W45R counted along it
Sequence of MSX2 (Homo sapiens, UniProt P35548 130-214) (P35548 130-214): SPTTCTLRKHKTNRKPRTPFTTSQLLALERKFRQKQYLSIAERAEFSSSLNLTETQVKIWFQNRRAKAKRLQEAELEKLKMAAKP
Sequence of MSX2 (Homo sapiens, UniProt P35548 130-214, R199I) (P35548 130-214 R199I): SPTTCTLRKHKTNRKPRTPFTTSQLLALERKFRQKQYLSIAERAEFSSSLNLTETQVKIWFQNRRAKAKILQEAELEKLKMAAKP
Sequence of HOXC9 (Homo sapiens, UniProt P31274 178-260, R193K) (P31274 178-260 R193K): as the sequence (P31274 178-260 R222W) above, with R16K, W45R counted along it
Sequence of HOXB9 (Homo sapiens, UniProt P17482 171-250, R186Q) (P17482 171-250 R186Q): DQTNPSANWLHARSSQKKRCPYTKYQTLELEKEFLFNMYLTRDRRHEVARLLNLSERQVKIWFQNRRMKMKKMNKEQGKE
Sequence of HOXA4 (Q00056 201-287 W262F): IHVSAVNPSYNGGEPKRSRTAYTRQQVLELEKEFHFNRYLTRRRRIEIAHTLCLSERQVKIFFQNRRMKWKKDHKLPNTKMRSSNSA
Sequence of PRRX1 (Homo sapiens, UniProt P54821 80-166, F113S) (P54821 80-166 F113S): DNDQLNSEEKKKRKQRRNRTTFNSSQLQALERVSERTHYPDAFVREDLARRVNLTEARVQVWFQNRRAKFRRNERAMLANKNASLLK
Sequence of HOXB9 (Homo sapiens, UniProt P17482 171-250) (P17482 171-250): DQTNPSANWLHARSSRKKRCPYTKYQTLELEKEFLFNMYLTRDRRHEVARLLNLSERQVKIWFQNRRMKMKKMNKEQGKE
Sequence of HESX1 (Q9UBX0 95-180 F115L): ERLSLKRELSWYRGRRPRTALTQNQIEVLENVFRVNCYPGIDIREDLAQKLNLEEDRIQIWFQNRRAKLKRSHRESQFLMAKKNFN
Sequence of HOXD13 (P35453 263-343 T313R): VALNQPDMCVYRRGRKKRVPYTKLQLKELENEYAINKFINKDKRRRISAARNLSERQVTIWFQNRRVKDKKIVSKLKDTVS
Sequence of PRRX1 (Homo sapiens, UniProt P54821 80-166) (P54821 80-166): as the sequence (P54821 80-166 F113S) above, with S34F counted along it
Sequence of HOXC10 (Homo sapiens, UniProt Q9NYD6 254-340) (Q9NYD6 254-340): as the sequence (Q9NYD6 254-340 K271E) above, with E18K counted along it

ATTATAAT was tested, and the binding signal [1] was 10.2 upbm affinity estimate (log intensity, higher = more binding, comparable within an allelic series), the binding signal [2] was 12.5 upbm affinity estimate (log intensity, higher = more binding, comparable within an allelic series) and the binding signal [3] was 11.3 upbm affinity estimate (log intensity, higher = more binding, comparable within an allelic series). For the same sequence, the binding signal [4] was 11.8 upbm affinity estimate (log intensity, higher = more binding, comparable within an allelic series), the binding signal [5] was 11.3 upbm affinity estimate (log intensity, higher = more binding, comparable within an allelic series) and the binding signal [6] was 12.2 upbm affinity estimate (log intensity, higher = more binding, comparable within an allelic series). The binding signal [7] was 10.1 upbm affinity estimate (log intensity, higher = more binding, comparable within an allelic series), the binding signal [8] was 12 upbm affinity estimate (log intensity, higher = more binding, comparable within an allelic series) and the binding signal [9] was 10.8 upbm affinity estimate (log intensity, higher = more binding, comparable within an allelic series). The binding signal [10] was 11.8 upbm affinity estimate (log intensity, higher = more binding, comparable within an allelic series), the binding signal [11] was 11.1 upbm affinity estimate (log intensity, higher = more binding, comparable within an allelic series) and the binding signal [12] was 11.1 upbm affinity estimate (log intensity, higher = more binding, comparable within an allelic series). The binding signal [13] was 7.83 upbm affinity estimate (log intensity, higher = more binding, comparable within an allelic series), the binding signal [14] was 11 upbm affinity estimate (log intensity, higher = more binding, comparable within an allelic series) and the binding signal [15] was 8.94 upbm affinity estimate (log intensity, higher = more binding, comparable within an allelic series). The binding signal [16] was 11.4 upbm affinity estimate (log intensity, higher = more binding, comparable within an allelic series), the binding signal [17] was 13.3 upbm affinity estimate (log intensity, higher = more binding, comparable within an allelic series) and the binding signal [18] was 11.8 upbm affinity estimate (log intensity, higher = more binding, comparable within an allelic series).

For ATTTAATG, the binding signal [1] was 10.2 upbm affinity estimate (log intensity, higher = more binding, comparable within an allelic series), the binding signal [2] was 13.1 upbm affinity estimate (log intensity, higher = more binding, comparable within an allelic series) and the binding signal [3] was 11.3 upbm affinity estimate (log intensity, higher = more binding, comparable within an allelic series). The binding signal [19] was 12.4 upbm affinity estimate (log intensity, higher = more binding, comparable within an allelic series), the binding signal [7] was 10.1 upbm affinity estimate (log intensity, higher = more binding, comparable within an allelic series) and the binding signal [20] was 12.3 upbm affinity estimate (log intensity, higher = more binding, comparable within an allelic series). For the same sequence, the binding signal [21] was 13 upbm affinity estimate (log intensity, higher = more binding, comparable within an allelic series), the binding signal [22] was 11.4 upbm affinity estimate (log intensity, higher = more binding, comparable within an allelic series) and the binding signal [23] was 10.7 upbm affinity estimate (log intensity, higher = more binding, comparable within an allelic series). For the same sequence, the binding signal [24] was 13 upbm affinity estimate (log intensity, higher = more binding, comparable within an allelic series), the binding signal [10] was 12.2 upbm affinity estimate (log intensity, higher = more binding, comparable within an allelic series) and the binding signal [25] was 12.2 upbm affinity estimate (log intensity, higher = more binding, comparable within an allelic series). The binding signal [26] was 12.1 upbm affinity estimate (log intensity, higher = more binding, comparable within an allelic series), the binding signal [12] was 11.2 upbm affinity estimate (log intensity, higher = more binding, comparable within an allelic series) and the binding signal [27] was 12 upbm affinity estimate (log intensity, higher = more binding, comparable within an allelic series). The binding signal [15] was 8.91 upbm affinity estimate (log intensity, higher = more binding, comparable within an allelic series) and the binding signal [18] was 11.9 upbm affinity estimate (log intensity, higher = more binding, comparable within an allelic series).
